Shown are actives, neighbours in structure and some others; about 1.8% of the full set was active somewhere.
TRPML1 blocker: human mucolipin-1 channel inhibition; Q9GZU1; TRPML1-inducible cells, Ca2+ dye fluorescence, FDSS; active compounds read low; inhibition of EC80 agonist-evoked calcium signal; activity change, negative = inhibition, % (concentration not given with the values); 390,000 tested, 0.02% active; AID 624415; in the data active = activity change below about -50%; inconclusive = between about -30% and that limit;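 note: stimulus is agonist 54-4 at its EC80 concentration; % is set by controls: 0 for no effect and ±100 for the full control effect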
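Calcium fluorescence in TRPML1-DL cells induced overnight with Tet: a 110 s read after compound pin addition, then a 110 s antagonist read after challenge with 54-4 at 4 uM final (EC80).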
GLP-1R inv ag: acts as inverse agonist at human GLP-1 receptor; 410,000 tested, 1.6% active; HEK293 GLP-1R CRE-luciferase, luminescence, 24 h; GLP-1R form is constitutively active; P43220; Potency, µM (titrated, usually from 38.3 µM), for the others: at the highest dose activity change, negative = inhibition, hits mostly inhibitors; note: potency is the fitted concentration of half-maximal effect; % is set by controls: 0 for no effect and ±100 for the full control effect; nearly all actives have a fitted effect of over 55% in size
Target sequence (P43220 whole entry, looked up): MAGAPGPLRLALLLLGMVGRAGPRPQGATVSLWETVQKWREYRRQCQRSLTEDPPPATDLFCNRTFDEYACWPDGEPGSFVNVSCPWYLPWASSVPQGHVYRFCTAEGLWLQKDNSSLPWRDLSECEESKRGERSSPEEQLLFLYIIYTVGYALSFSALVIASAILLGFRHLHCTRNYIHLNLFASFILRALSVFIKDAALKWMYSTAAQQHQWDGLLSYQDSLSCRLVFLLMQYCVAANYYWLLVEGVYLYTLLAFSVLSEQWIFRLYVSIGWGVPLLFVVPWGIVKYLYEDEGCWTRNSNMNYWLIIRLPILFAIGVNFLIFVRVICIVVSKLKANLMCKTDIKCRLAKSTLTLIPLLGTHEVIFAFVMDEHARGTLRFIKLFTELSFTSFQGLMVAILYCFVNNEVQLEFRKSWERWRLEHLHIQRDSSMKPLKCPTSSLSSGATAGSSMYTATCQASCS
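Luminescence readout: a drop in cAMP-driven luciferase signal flags inverse agonism at a constitutively active GLP-1R stably expressed in HEK293. Compound exposure lasted 24 hr at 37 deg C, 5% CO2.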
GLP-1R agonist: GLP-1 receptor (human) agonism. P43220. Potency, µM (titrated, usually from 45.6 µM), without a hit: top-dose activation, actives largely listed as activators. HEK293 GLP-1R CRE-luciferase, luminescence, 4-6 h; cells express a hypersensitive GLP-1R form. 380,000 tested, 0.007% active; note: potency is the fitted concentration of half-maximal effect; % of control where 0% means no effect
TRPML1 agonist: activates the human TRPML1 channel; TRPML1-expressing cells, Ca2+ dye fluorescence, FDSS; activation, % (concentration not given with the values); 410,000 tested, 0.12% active; AID 624414; in the data active = activation above about 50%; inconclusive = mostly about 30% to 49%; note: 0% is about no effect
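Kinetic FDSS Ca2+ read in Tet-induced TRPML1-DL cells (ABD Ca8 dye plus quencher, 45-90 min RT loading): baseline, then compound, then 110 s agonist window; EC80 agonist 54-4 at 4uM final added afterwards for a 110 s antagonist window.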
HEK293 tox: cytotoxicity in counter-screen for GLP-1R inverse agonists; 410,000 tested, 0.13% active; HEK293 cAMP-luciferase reporter cells, luminescence, 24 h; Potency, µM (series often up to 38.3 µM), for inactives: at the top dose activity change, negative = inhibition, most hits filed as inhibitors;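 note: loss of luciferase light is scored as toxicity; potency is the fitted concentration of half-maximal effect; % is set by controls: 0 for no effect and ±100 for the full control effect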
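MLSMR compounds, 24 hr on cells at 37 deg C/5% CO2; luminescence after luciferase reagent (12 min RT). Inhibition counted as the undesired cytotoxic outcome.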
Numbers without * were called inactive; i = inactive; u = inconclusive; x = not tested or not shown; [ ] = remark or other dose. Unless noted, calls come from the whole dose curve; as a rule, active = well fitted curve in the direction sought with a large enough effect; inconclusive = small, poorly fitted or top-dose-only effect, or another doubt; inactive = no such curve, though single readings can be large; an effect the other way counts as inactive or inconclusive.

SMILES	TRPML1 blocker	GLP-1R inv ag	GLP-1R agonist	TRPML1 agonist	HEK293 tox
O=C(NCc1ccccc1Cl)c1ccc(CSc2nc3ccncc3[nH]2)cc1	-10.1	10µM*	7.8%	2.9	-4.0%
CNC(=S)N/N=C/c1cccc(OCc2ccccc2F)c1	3.6	u	22.3%	0.5	u
CN1CCN(C2=CC3=CC(=C(C#N)C#N)CCC3CC2)CC1 (configuration not stated)	-70.7*	5.9%	-1.3%	139.9*	55.8%
Oc1ccc(Cl)cc1CNc1cnc2ccccc2c1	-5.5	10µM*	2.3%	0.5	-6.1%
O=C1C(Cc2ccccc2)NC(=S)N1Cc1ccccc1 (configuration not stated)	-3.9	u	3.1%	-1.0	3.7%
Cc1cc(N2CCN(C)CC2)nc2ccc(NC(=O)Nc3ccccc3Cl)cc12	5.6	-4.2%	x	1.3	-3.3%
Cc1ccc2nc(-c3ccc(N=Nc4cc(S(=O)(=O)O)c5ccccc5c4O)cc3)sc2c1S(=O)(=O)O	x	x	x	-1.0	x
Cc1ccc(O)c(-c2cc(-c3ccccc3[N+](=O)[O-])[nH]n2)c1	44.7	u	-1.1%	1.6	u
O=C(NCCN1CCOCC1)c1ccc(/C=C2\Sc3ccccc3N(Cc3ccccc3F)C2=O)cc1	19.2	u	-4.1%	0.9	23.2%
Cc1nc(C(=O)NNC(=O)c2c(-c3c(Cl)cccc3Cl)noc2C)cs1	11.2	5.62µM*	0.9%	0.2	8.91µM*
Cc1cccc(-n2ncc(C(=O)NCc3ccco3)c2C2CCN(C(=O)OC(C)(C)C)CC2)c1	-3.9	u	x	0.4	1.6%
CCN1CCN(S(=O)(=O)c2ccc(Cl)c(C(=O)Nc3ccccc3N3CCCCC3)c2)CC1	-16.3	10µM*	15.6%	100.3*	-28.0%
CC(=O)/C(N=Nc1nc2c([nH]1)c(=O)n(C)c(=O)n2C)=C(\C)O	3.2	79.6%	12.6µM*	0.1	1.7%
COc1ccc(/C=C/CN2CCCC(CO)(Cc3cccc(Cl)c3)C2)cc1 (configuration not stated)	-0.5	3.16µM*	21.5%	0.2	u
COc1ccc(Cl)cc1NC(=O)CN(C)C(C)C(=O)NCC1CCCCC1 (configuration not stated)	6.5	0.0%	1.8%	0.2	-18.4%
Cc1cc2ncn(-c3ncnc4sc(C)c(C)c34)c2cc1C	37.1	7.08µM*	5.4%	-1.7	-1.6%
COc1cccc(-c2cn3c(n2)sc2cc(C(=O)NCCc4ccc(OC)c(OC)c4)ccc23)c1	31.5	-13.4%	x	-0.3	-3.3%
Fc1ccc(CNc2ccc(N3CCN(Cc4ccccc4)CC3)cc2)cc1	-7.4	4.47µM*	-1.9%	0.5	-15.4%
CCOC(=O)N/N=C/c1cn(CCCOc2ccccc2)c2ccccc12	1.3	8.91µM*	14.3%	0.2	18.6%
COc1ccc(C2c3[nH]c4ccccc4c3C[C@H]3C(=O)N(C4CCN(Cc5ccccc5)CC4)CC(=O)N23)cc1OC (some centres not stated)	x	12.6µM*	-4.7%	x	-15.9%
COc1ccc(Cl)cc1NC(=O)CN(C(=O)c1ccco1)C1CCCCC1	3.2	10µM*	-3.4%	-0.2	3.7%
Cc1nn(-c2ccc(C(F)(F)F)cn2)c(C)c1Oc1ccccc1O	1.6	7.94µM*	-0.7%	5.9	-29.6%
COc1cc(OC)c2c(c1)C(=O)OC2c1cc(OC)c(OC)cc1C (configuration not stated)	x	x	x	-1.0	x
CCOc1ccc(-n2cc(-c3ccccc3)c3c(NCc4ccc(F)cc4)ncnc32)cc1	3.1	1.41µM*	x	2.6	-3.3%
O=C(CNc1ccc(C(F)(F)F)cc1)Nc1cccc(S(=O)(=O)N2CCCCC2)c1	18.0	3.98µM*	-3.3%	-0.1	-20.3%
SMILES	TRPML1 blocker	GLP-1R inv ag	GLP-1R agonist	TRPML1 agonist	HEK293 tox
CCC1C(=O)C(C)(C)C(=O)OC1c1ccc([N+](=O)[O-])cc1 (configuration not stated)	-9.8	-7.0%	15.1%	1.1	-7.9%
Cc1ccc(C)c(-n2nnc(-c3nc(-c4ccccc4C)no3)c2C)c1	84.1	14.0%	x	0.6	1.6%
CC1CN(CC(=O)Nc2cccc(C(=O)Nc3cccc(C(F)(F)F)c3)c2)CC(C)O1 (configuration not stated)	3.4	u	2.9%	-0.5	-22.5%
CCN(Cc1ccccc1)C(=O)CN1C(=O)COc2ccc(S(=O)(=O)N3CCOCC3)cc21	-16.6	5.6%	x	1.8	-5.7%
COc1ccccc1Nc1c2c(nc3ccc(NC(=O)/C=C/c4cccc(OC)c4OC)cc13)CCCC2	2.4	u	x	1.4	u
Cc1ccc(NS(=O)(=O)c2ccc(C(=O)N3CCCN(C)CC3)cc2)cc1	-5.5	5.62µM*	-0.2%	0.2	-0.4%
COc1cccc(C(C)NC(=O)c2c(F)cccc2Cl)c1 (configuration not stated)	-8.7	-7.6%	0.5%	2.6	-8.1%
COc1cc2c(NC3CCN(C)CC3)nc(N3CCCN(C)CC3)nc2cc1OCCCC(C)C	x	x	x	-0.6	x
COc1ccc(C2=Nc3ccccc3N(C(=O)c3ccc(C(F)(F)F)cc3)C2C(=O)NCc2ccccc2)cc1 (configuration not stated)	x	6.31µM*	x	x	16.8%
CCOc1ccc(Sc2cc(C(=O)NC(C)c3ccccc3)c3ccccc3n2)cc1 (configuration not stated)	-14.4	16.5%	x	0.8	-0.1%
Cn1c(CO)cnc1SCC(=O)c1ccc(Cl)cc1	7.7	7.08µM*	-5.2%	-0.7	-28.0%
CCn1c(C(=O)NCc2ccc(OC(C)C)cc2)cc2oc3ccccc3c21	-13.4	u	x	2.0	0.9%
O=S(=O)(NCC(c1ccco1)N1CCCCC1)c1ccccc1C(F)(F)F (configuration not stated)	-21.7	10µM*	-9.0%	3.4	-2.1%
Cc1ccc(C(=O)Nc2ncc([N+](=O)[O-])s2)cc1	0.3	1.12µM*	-6.5%	0.0	-23.7%
COc1ccc(NC(=O)CCN2CCN(C/C=C/c3ccccc3)CC2)cc1	x	-17.7%	5.3%	x	-12.2%
CCc1ccc2c(CN3CCN(Cc4ccccc4)CC3)cc(=O)oc2c1	-1.8	8.91µM*	22.1%	-0.1	16.7%
Cc1cccn2c(=O)c(-c3nnn[nH]3)cnc12	x	x	-4.0%	x	x
CCCCCCSc1ccc([C@H]2N[C@@](C)(C(=O)OC)[C@H]3C(=O)N(CC)C(=O)[C@@H]23)cc1	33.4	10µM*	25.0%	1.3	0.0%
O=[N+]([O-])c1ccc(-c2cnc(SC(c3ccccc3)c3ccccc3)[nH]2)cc1	11.4	u	0.9%	0.7	4.6%
CCN(CC)CCn1c(=N)n(CC(O)COc2ccccc2C)c2ccccc21 (configuration not stated)	28.8	10µM*	x	1.1	u

High-throughput results from PubChem BioAssay.
